# Assay results: PubChem BioAssay (Tox21)
# Unmarked numbers belong to inactive results. Records with an inconclusive call do not appear. Where a call stands in place of a potency, no number is given. Calls of active or inactive are those of the source. Unless noted, calls follow the shape of the dose curve; as a rule, active = well fitted curve in the direction sought with a large enough effect in the repeat runs; inconclusive = weak or mixed curves; inactive = no such curve, though single readings can be large; an effect the other way counts as inactive or inconclusive.
# What was measured:
# [1] = qHTS assay for small molecules that induce genotoxicity in human embryonic kidney cells expressing luciferase-tagged ATAD5 (AID 651632); conditions: HEK293T ATAD5-luciferase induction, 16 h; series mostly up to 83.3 µM; also: nearly all actives have a fitted effect of over 15% in size
# Method in brief: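 Quantitative HTS in HEK293T expressing luciferase-tagged ATAD5, whose levels rise upon DNA damage. Exposure ran 16 hr at 37C and 5% CO2, with luminescence read 30 min after Amplite addition at room temperature.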
# [2] = qHTS assay for small molecule agonists of the p53 signaling pathway - cell viability (AID 651633; calls by dose curve;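 also: p53RE-bla HCT reporter cells with a stable beta-lactamase p53 reporter; nearly all actives have a fitted effect of over 30% in size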); conditions: p53RE-bla HCT-116 viability, ATP luminescence, 16 h; series mostly up to 83.3 µM
# Method in brief: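 p53RE-bla cells, seeded at 4,000 per well and rested 5 h at 37 C/5% CO2, received compounds in DMSO for 16 h at 37 C. CellTiter-Glo was then added, and luminescence was read after 30 min at room temperature to gauge cytotoxicity.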
# [3] = qHTS assay for small molecules that induce genotoxicity in human embryonic kidney cells expressing luciferase-tagged ATAD5 - cell viability (AID 651634; calls by dose curve; also: nearly all actives have a fitted effect of over 25% in size); conditions: HEK293T ATAD5-luc cells viability, CellTiter-Fluor, 15.5 h; series mostly up to 83.3 µM
# Method in brief: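 After 15.5 hr incubation with compound at 37C, 5% CO2, HEK293T ATAD5-luciferase cells received CellTiter-Fluor reagent; fluorescence intensity was quantified following 30 min at 37C.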
# [4] = qHTS assay for small molecule disruptors of the mitochondrial membrane potential - cell viability (AID 720634; calls by dose curve;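 also: human HepG2 liver cancer cells; nearly all actives have a fitted effect of over 20% in size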); conditions: HepG2 viability, ATP luminescence (CellTiter-Glo), 1 h; series mostly up to 83.2 µM
# Method in brief: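 ATP-based luminescent viability readout (CellTiter-Glo, 30 min, room temperature) in HepG2 cells multiplexed with the m-MPI membrane potential dye; compound exposure lasted 1 hr at 37 C.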
# [5] = qHTS assay for small molecule disruptors of the mitochondrial membrane potential (AID 720635); conditions: HepG2 mitochondrial membrane potential, Mito-MPS dye ratio; series mostly up to 83.2 µM; also: potency is read from the fitted curve at half-maximal effect
# Method in brief: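 HepG2 cells (2,000/well) attached overnight at 37C, then took compound for 1 hr at 37C, 5% CO2. Mito-MPS dye was added for 30 min; fluorescence was read at 490/535 nm (monomers) and 540/590 nm (aggregates).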
# [6] = qHTS assay to test for compound auto fluorescence at 590 nm (red) in HepG2 cells (AID 720674); conditions: HepG2 autofluorescence, red 540/590 nm, 1 h; series mostly up to 91.3 µM
# Method in brief: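 Compound auto-fluorescence is scored relative to Rose Bengal sodium, measured at 540/590 nm in live HepG2 cultures after 1 hr compound contact (37 C, 5% CO2).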
# [7] = qHTS assay to test for compound auto fluorescence at 535 nm (green) in HepG2 cells (AID 720675); conditions: green autofluorescence 485/535 nm, 1 h; series mostly up to 91.3 µM
# [8] = qHTS assay to test for compound auto fluorescence at 460 nm (blue) in HEK293 cells (AID 720678); conditions: blue autofluorescence 405/460 nm; series mostly up to 91.3 µM
# Method in brief: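 Measured: blue fluorescence (Ex 405/Em 460 nm) of compound-treated HEK293 cells, incubated overnight at 37C with 5% CO2 and scaled to triamterene equivalents.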
# [9] = qHTS assay to test for compound auto fluorescence at 590 nm (red) in HEK293 cells (AID 720679); conditions: red autofluorescence 540/590 nm; series mostly up to 91.3 µM
# Method in brief: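 Using HEK293 cells at 2,000 per well, the screen added 23 nL of each compound after cell attachment and incubated overnight (37C, 5% CO2). The plate reader then captured red-label fluorescence, Ex/Em 540/590nm.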
smiles,measurement,setting,value
CCCCC(CC)COCCO (stereo not given),Potency,[1],inactive
same,outcome,[2],inactive
same,Potency,[3],inactive
same,outcome,[4],inactive
same,Potency,[5],inactive
same,outcome,[6],inactive
same,outcome,[7],inactive
same,outcome,[8],inactive
same,outcome,[9],inactive
CC(CO)c1ccccc1 (stereo not given),Potency,[1],inactive
same,outcome,[2],inactive
same,Potency,[3],inactive
same,outcome,[4],inactive
same,Potency,[5],inactive
same,outcome,[6],inactive
same,outcome,[7],inactive
same,outcome,[8],inactive
same,outcome,[9],inactive
CCNC(=O)C1CC(C)CCC1C(C)C (stereo not given),Potency,[1],inactive
same,outcome,[2],inactive
same,Potency,[3],inactive
same,outcome,[4],inactive
same,outcome,[6],inactive
same,outcome,[7],inactive
same,outcome,[8],inactive
same,outcome,[9],inactive
Nc1ncnc(Nc2ccccc2)n1,Potency,[1],inactive
same,outcome,[2],inactive
same,Potency,[3],inactive
same,outcome,[4],inactive
same,Potency,[5],inactive
same,outcome,[6],inactive
same,outcome,[7],inactive
same,outcome,[8],inactive
same,outcome,[9],inactive
COC(=O)CCCCCCCC(=O)OC,Potency,[1],inactive
same,outcome,[2],inactive
same,Potency,[3],inactive
same,outcome,[4],inactive
same,outcome,[6],inactive
same,outcome,[7],inactive
same,outcome,[8],inactive
CC(=O)N[C@@H](CCC(=O)O)C(=O)O,Potency,[1],inactive
same,outcome,[2],inactive
same,Potency,[3],inactive
same,outcome,[4],inactive
same,Potency,[5],inactive
same,outcome,[6],inactive
same,outcome,[7],inactive
same,outcome,[8],inactive
same,outcome,[9],inactive
N[C@@H](COP(=O)(O)O)C(=O)O,Potency,[1],inactive
same,outcome,[2],inactive
same,Potency,[3],inactive
same,outcome,[4],inactive
same,Potency,[5],inactive
same,outcome,[6],inactive
same,outcome,[7],inactive
same,outcome,[8],inactive
C=C(C)C(=O)OCc1ccccc1,Potency,[1],inactive
same,outcome,[2],inactive
same,Potency,[3],inactive
same,outcome,[4],inactive
same,Potency,[5],inactive
same,outcome,[6],inactive
same,outcome,[7],inactive
same,outcome,[8],inactive
same,outcome,[9],inactive
CC1=C(C(=O)O)N2C(=O)[C@@H](NC(=O)[C@H](N)c3ccc(O)cc3)[C@H]2SC1,Potency,[1],inactive
same,outcome,[2],inactive
same,Potency,[3],inactive
same,outcome,[4],inactive
same,Potency,[5],inactive
same,"fluorescence, relative to Rose Bengal",[6],0.188% [at 18.6 µM]
same,"fluorescence, % of fluorescein control",[7],-0.0034% [at 18.6 µM]
same,"fluorescence, % of triamterene",[8],0.187% [at 18.6 µM]
CC(CN)CC(C)(C)CCN (stereo not given),Potency,[1],inactive
same,outcome,[2],inactive
same,Potency,[3],inactive
same,outcome,[4],inactive
same,Potency,[5],inactive
same,outcome,[6],inactive
same,outcome,[7],inactive
same,outcome,[8],inactive
same,outcome,[9],inactive
O=C(O)c1cc(Br)c(O)c(Br)c1,Potency,[1],inactive
same,outcome,[2],inactive
same,Potency,[3],inactive
same,outcome,[4],inactive
same,Potency,[5],inactive
same,outcome,[7],inactive
same,outcome,[8],inactive
CCC(C)(CCC(C)C)C(=O)O (stereo not given),Potency,[1],inactive
same,outcome,[2],inactive
same,Potency,[3],inactive
same,outcome,[4],inactive
same,outcome,[6],inactive
same,outcome,[7],inactive
same,outcome,[8],inactive
same,outcome,[9],inactive
COc1cc(N)ccc1C,Potency,[1],inactive
same,outcome,[2],inactive
same,outcome,[4],inactive
same,Potency,[5],inactive
same,outcome,[6],inactive
same,outcome,[7],inactive
same,outcome,[8],inactive
same,outcome,[9],inactive
CC[C@H](C)C(=O)O[C@H]1C[C@H](O)C=C2C=C[C@H](C)[C@H](CC[C@@H](O)C[C@@H](O)CC(=O)O)[C@H]21,Potency,[1],inactive
same,outcome,[2],inactive
same,Potency,[3],inactive
same,outcome,[4],inactive
same,outcome,[7],inactive
same,outcome,[8],inactive
same,outcome,[9],inactive
COP(=O)(OC)OC(c1ccc(Cl)cc1)P(=O)(OC)OC (stereo not given),Potency,[1],inactive
same,Potency,[3],inactive
same,outcome,[4],inactive
same,Potency,[5],inactive
same,outcome,[6],inactive
same,outcome,[7],inactive
same,outcome,[8],inactive
same,outcome,[9],inactive
O=C(Nc1ccc(Cl)c(Cl)c1)C1CC1,Potency,[1],inactive
same,outcome,[2],inactive
same,Potency,[3],inactive
same,Potency,[5],11.9 µM (active)
same,outcome,[7],inactive
same,outcome,[8],inactive
same,outcome,[9],inactive
OCCC(F)(F)C(F)(F)C(F)(F)C(F)(F)C(F)(F)C(F)(F)C(F)(F)C(F)(F)F,Potency,[1],inactive
same,outcome,[2],inactive
same,Potency,[3],inactive
same,outcome,[4],inactive
same,outcome,[7],inactive
same,outcome,[8],inactive
same,outcome,[9],inactive
CCN(CC)CC(=O)Nc1c(C)cccc1C,outcome,[2],inactive
same,Potency,[3],inactive
same,outcome,[4],inactive
same,Potency,[5],inactive
same,outcome,[7],inactive
same,outcome,[8],inactive
same,outcome,[9],inactive
CCCCCCCCSCC,Potency,[1],inactive
same,outcome,[2],inactive
same,Potency,[3],inactive
same,outcome,[4],inactive
same,outcome,[6],inactive
same,outcome,[7],inactive
same,outcome,[8],inactive
same,outcome,[9],inactive
COc1ccc2c(c1OC)C(=O)O[C@@H]2[C@H]1c2c(cc3c(c2OC)OCO3)CCN1C,Potency,[1],inactive
same,outcome,[2],inactive
same,outcome,[4],inactive
same,Potency,[5],inactive
same,outcome,[6],inactive
same,outcome,[7],inactive
same,outcome,[8],inactive
same,outcome,[9],inactive
CC(C)(C)OC(=O)c1ccc(O)cc1,Potency,[1],inactive
same,outcome,[2],inactive
same,Potency,[3],inactive
same,Potency,[5],21.7 µM (active)
same,outcome,[6],inactive
same,outcome,[7],inactive
same,outcome,[8],inactive
C[Si](C)=O,activation,[1],0.434% [at 8.08 µM]
same,"activity change, negative = cytotoxicity",[2],15.5% [at 8.08 µM]
same,"activity, negative = cytotoxicity",[3],11.6% [at 8.08 µM]
same,"activity change, negative = cytotoxicity",[4],4.91% [at 8.08 µM]
same,"fluorescence, relative to Rose Bengal",[6],-0.082% [at 9.17 µM]
same,"fluorescence, % of fluorescein control",[7],0.004% [at 9.17 µM]
same,"fluorescence, % of triamterene",[8],-0.115% [at 9.17 µM]
same,"fluorescence, % of fluorescent control",[9],-0.238% [at 9.17 µM]
